Active and inactive are the calls of the source. Rule for the calls: active = hit-call score of the fitted dose curve at least 0.9, where 1 is the maximum; inactive = score below 0.9.
Experiment: ATG_SREBP_CIS: Attagene CIS-FACTORIAL HepG2 Assay for human Sterol Regulatory Element Binding (SREBP) (AID 2282962)
Conditions: HepG2 Attagene cis-factorial SREBP reporter, mRNA; actives raise or lower the signal
Experimental: ATG_CIS is a cell-based, multiplexed-readout assay that uses HepG2, a human liver cell line, with measurements taken at 24 hours after chemical dosing in a 24-well plate.ATG_SREBP_CIS is one of 52 assay component(s) measured or calculated from the ATG_CIS assay. It is designed to make measurements of mRNA induction, a form of inducible reporter, as detected with fluorescence intensity signals by Reverse transcription polymerase chain reaction (RT-PCR) and Capillary electrophoresis technology.Data from the assay component ATG_SREBP_CIS was analyzed into 1 assay endpoint. This assay endpoint, ATG_SREBP_CIS, was analyzed with bidirectional fitting relative to DMSO as the negative control and baseline of activity. Using a type of inducible reporter, measures of mRNA for gain or loss-of-signal activity can be used to understand the reporter gene at the transcription factor-level as they relate to the gene SREBF1. Furthermore, this assay endpoint can be referred to as a primary readout, because this assay has produced multiple assay endpoints where this one serves a reporter gene function. To generalize the intended target to other relatable targets, this assay endpoint is annotated to the dna binding intended target family, where the subfamily is basic helix-loop-helix leucine zipper.
Human liver HepG2 cells are transiently transfected with multiple reporter transcription units (MRTUs) in 6-well plates using FuGene 6 reagent (Roche; 3 ml FuGene/1 mg DNA). The MRTU constructs are regulated by a cis-regulating element (promoter). […] A major difference between the CIS and TRANS system is that in CIS activities of endogenous TFs are measured, whereas the TRANS assay evaluates changes in activities of exogenous, chimeric NR-Gal4 proteins. […] At the end of 24 hour incubation, total RNA was isolated using TriZol reagent (Invitrogen). The isolated RNA is then reverse-transcribed using oligo(dT) primer and Mo-MLV reverse transcriptase (Invitrogen) with DNAse I (Ambion) treatment for 30 min. The one-tenth of the produced cDNA was amplified by PCR using Taq DNA polymerase (Invitrogen) and two reporter sequence-specific primers. The PCR products were fluorescently labeled by primer extension with 6-arboxyfluorescein (6-FAM) 5'-labeled reporter sequence-specific primer (2 min at 95 C, 20 s at 68 C and 10 min at 72 C) and these products were digested with 5U of HpaI (New England Biolabs) for 2h at 37 C. The fragments were purified using Qiaquick PCR columns (Qiagen), analyzed on an ABI 3130xL genetic analyzer (Applied Biosystems) with peak positions identified by using a set of X-rhodamine (ROX)-labeled MapMarker1000 molecular weight standards (BioVentures). The raw capillary electrophoresis data was processed using Attagraph software (Attagene).

SMILES	outcome	AC50
N#Cc1cscn1	inactive	
CCCN(CCC)S(=O)(=O)c1ccc(C(=O)O)cc1	inactive	
CCOC(=O)CC(C)O (stereo not given)	inactive	
Cc1ncc[nH]1	inactive	
CS(C)=O	inactive	
OCCOCCN1CCN(C2=Nc3ccccc3Sc3ccccc32)CC1	inactive	
CC(C)c1ccccc1O	inactive	
OCc1ccc(Cl)cc1Cl	inactive	
C=C(C)CNCC	inactive	
CCCCCCC(C)Nc1ccc(Nc2ccccc2)cc1 (stereo not given)	inactive	
O=C(O)CCCCCCCCCCCC(=O)O	inactive	
CCCCCCC(O)CCCCCCCCCCC(=O)O (stereo not given)	inactive	
ClC(c1ccccc1)(c1ccccc1)c1ccccc1	inactive	
O=C(c1ccccc1)C(O)c1ccccc1 (stereo not given)	inactive	
O=C(CS)OCCOC(=O)CS	inactive	
OC[C@H]1O[C@@H](Oc2ccc(O)cc2)[C@H](O)[C@@H](O)[C@@H]1O	inactive	
COc1cc([C@@H]2c3cc4c(cc3[C@@H](O[C@@H]3O[C@@H]5CO[C@@H](C)O[C@H]5[C@H](O)[C@H]3O)[C@H]3COC(=O)[C@H]23)OCO4)cc(OC)c1O	inactive	
CCOC(=O)c1ccc(N)cc1	inactive	
CCCCCCCCC=CCCCCCCCC1=NCCN1CCO	inactive	
Nc1ccc2cc(S(=O)(=O)O)cc(O)c2c1N=Nc1ccccc1C(F)(F)F	inactive	

SMILES	outcome	AC50
CCOC(=O)CN	inactive	
O=C(Nc1ccc2c(c1)Cc1ccccc1-2)C(F)(F)F	inactive	
Cc1cc(=O)oc2cc(N(C)C)ccc12		100 µM (active)
C[C@H]1C[C@@H](O)CC(C)(C)C1	inactive	
Cc1ncc([N+](=O)[O-])n1CCO	inactive	
C=Cc1ccc(C)cc1	inactive	
IC(I)I	inactive	
NC(=S)NNC(N)=S	inactive	
O=[N+]([O-])c1ccc(O)cc1C(F)(F)F		100 µM (active)
C=CCOC(=O)CCCCCC	inactive	
CC(C)Nc1nc(N)nc(Cl)n1	inactive	
CCCCCCOC(=O)CCC	inactive	
O=c1c(O)c(-c2ccc(O)cc2)oc2cc(O)cc(O)c12	inactive	
O=C(Nc1ccc2c(O)c(N=Nc3ccc(N=Nc4ccc(S(=O)(=O)O)cc4)cc3)c(S(=O)(=O)O)cc2c1)c1ccccc1	inactive	
C1CCOC1	inactive	
CCCC(=O)c1ccccc1	inactive	
Nc1c(S(=O)(=O)O)cc(Br)c2c1C(=O)c1ccccc1C2=O	inactive	
C1CCCCC1	inactive	
CS(=O)(=O)c1ccc(Cl)cc1	inactive	
COc1ccccc1N=Nc1c(S(=O)(=O)O)cc2cc(S(=O)(=O)O)cc(NC(C)=O)c2c1O	inactive	
